From PubChem BioAssay AID1458 (National Center for Advancing Translational Sciences (NCATS), 2008)
Out of some 210,000 compounds screened, about 5,900 (2.8%) were called active. Inconclusive results (about 5%) are left out. Calls come from the whole dose curve; as a rule, active = well fitted activation curve with a large enough effect; inconclusive = small, poorly fitted or top-dose-only effect; inactive = no such curve, though single readings can be large or run the other way. What follows is part of a selection rich in actives, with near analogues and random picks from the rest.

Experiment: qHTS Assay for Enhancers of SMN2 Splice Variant Expression; note: nearly all actives have a fitted effect of over 55% in size; for activity change, positive = activation: % of control where 0% means no effect
Settings: HEK293 SMN2-luciferase splicing reporter, luminescence, 30-36 h; series mostly up to 46.1 µM; activity change, positive = activation: at the top concentration
How it was run: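 qHTS luciferase splicing reporter: luminescence rises when SMN2 exon 7 is included in transfected HEK293 cells. Compound exposure lasted 30-36 h at 37C, with 4.5 mM final sodium butyrate as control, followed by a ONE-Glo read.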
Potency is the fitted concentration of half-maximal effect.

Activity change, positive = activation, inactive:
CC(=O)Cc1nsc(NC(=O)c2csc3c2CCCC3)n1 4.95%
COc1cc(OC)cc(-c2nc3nc(C)c(CCC(=O)Nc4ccc(C)cc4)c(C)n3n2)c1 -1.68%
CC(C)C(=O)Nc1cccc(NC(=O)c2ccc([N+](=O)[O-])cc2Cl)c1 -4.89%
Cn1c(=O)c(C(=O)O)nn(-c2ccccc2)c1=O 17.2%
COc1ccc(-c2noc(CN(C)S(=O)(=O)c3ccc(C)cc3)n2)cc1 -39.1%
CC(C)CC(=O)NC(=S)NCc1ccccc1 12.2%
CCc1nn(CC(=O)N2CCN(c3ccc(Cl)cc3)CC2)c(=O)c2cc3occc3n12 -8.33%
Cc1cc(C)c2oc(C(=O)Nc3c(C(=O)Nc4ccccc4)oc4ccccc34)cc(=O)c2c1 -0.706%
COc1ccc(N(C)C(=O)CCS(=O)(=O)c2cccc3nsnc23)cc1 9.32%
O=C(c1ccco1)n1nc(-c2ccc(Cl)cc2)nc1NCc1ccccc1 9.32%
CCCOc1ccccc1C(=O)NCCCC(=O)O -16.9%
CCOC(=O)c1ccc(NC(=O)c2csc3c2CCCCC3)cc1 -16.6%
CSc1ncccc1C(=O)Nc1nc2ccc(F)cc2s1 -21.2%
Cc1ccccc1NC(=O)NNC(=O)OC(C)(C)C 20.2%
O=C(C1CCCN(S(=O)(=O)c2cccc3nonc23)C1)N1CCN(c2ccccc2F)CC1 (configuration not stated) -5.02%
CCc1cc2c(cc3c(=O)n(CC(=O)NCCc4ccc(OC)c(OC)c4)ncn32)s1 -1.71%
CSCCC(Nc1nc2ccccc2s1)C(=O)O (configuration not stated) 0.0276%
COc1ccc(/C=C(\C#N)C(=O)ONC2=NCCCCC2)cc1 -13.8%
COc1cc(OC)cc(C(=O)OCC(=O)Nc2ccc(F)cc2F)c1 -0.371%
Cc1cc(C(=O)NCCCc2ccccc2)no1 24%
CC1CCC2(CC1)N=C(c1ccccc1)C(=O)N2CC(=O)Nc1ccc(F)c(Cl)c1 (configuration not stated) 6.66%
O=C(Nc1ccccc1)c1cccnc1Nc1ccccc1 -22.9%
CCOC(=O)c1ccc(NC2Nc3cc(C)nn3S2)cc1 (configuration not stated) -45.1%
Nc1nonc1C(=O)NCCc1ccccc1 -21%
C=Cc1ccc(Cn2c(C(=O)OC)cc3sc(C)cc32)cc1 18.4%
COc1ccc(-n2nc(C(=O)NCCc3ccc(Cl)cc3)c3c4ccccc4n(C)c3c2=O)cc1Cl -6.22%

Potency, active:
COc1cc(/C=N/n2c(C)n[nH]c2=S)ccc1OCc1ccccc1 12.6 µM
Cc1csc(NC(=O)Nc2ccccc2[N+](=O)[O-])n1 5.62 µM
COc1ccc(-c2csc(NC(=O)COC(=O)Cc3ccc(Cl)cc3Cl)n2)cc1 11.2 µM
COc1ccc(/C=N/Nc2nc3ccccc3c(=O)[nH]2)cc1 12.6 µM
CCOc1cccc(C(=O)Nc2nnc(-c3cccs3)s2)c1 12.6 µM
O=C(NCc1ccc(F)cc1)c1ccc2nc(N3CCCCC3)sc2c1 4.47 µM
